The text below walks through data of PMC4336329 (PLoS ONE, 2015).

Among all 310,000 compounds or so, about 14,000 (4.5%) showed an effect of 50% or more. The effect is printed as a negative number. What follows is part of a selection rich in strong results, with near analogues and random picks from the rest.
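Note: peak tail current of the secondary pulse compared with the same well before compound.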

In this test the target is human ether-à-go-go-related gene (hERG) potassium channel (human, UniProt Q12809). The test can be described thus: primary screen, population patch clamp on CHO cells stably expressing hERG; higher = less effect of the substance.
Sequence of human ether-à-go-go-related gene (hERG) potassium channel (Q12809 whole entry, looked up): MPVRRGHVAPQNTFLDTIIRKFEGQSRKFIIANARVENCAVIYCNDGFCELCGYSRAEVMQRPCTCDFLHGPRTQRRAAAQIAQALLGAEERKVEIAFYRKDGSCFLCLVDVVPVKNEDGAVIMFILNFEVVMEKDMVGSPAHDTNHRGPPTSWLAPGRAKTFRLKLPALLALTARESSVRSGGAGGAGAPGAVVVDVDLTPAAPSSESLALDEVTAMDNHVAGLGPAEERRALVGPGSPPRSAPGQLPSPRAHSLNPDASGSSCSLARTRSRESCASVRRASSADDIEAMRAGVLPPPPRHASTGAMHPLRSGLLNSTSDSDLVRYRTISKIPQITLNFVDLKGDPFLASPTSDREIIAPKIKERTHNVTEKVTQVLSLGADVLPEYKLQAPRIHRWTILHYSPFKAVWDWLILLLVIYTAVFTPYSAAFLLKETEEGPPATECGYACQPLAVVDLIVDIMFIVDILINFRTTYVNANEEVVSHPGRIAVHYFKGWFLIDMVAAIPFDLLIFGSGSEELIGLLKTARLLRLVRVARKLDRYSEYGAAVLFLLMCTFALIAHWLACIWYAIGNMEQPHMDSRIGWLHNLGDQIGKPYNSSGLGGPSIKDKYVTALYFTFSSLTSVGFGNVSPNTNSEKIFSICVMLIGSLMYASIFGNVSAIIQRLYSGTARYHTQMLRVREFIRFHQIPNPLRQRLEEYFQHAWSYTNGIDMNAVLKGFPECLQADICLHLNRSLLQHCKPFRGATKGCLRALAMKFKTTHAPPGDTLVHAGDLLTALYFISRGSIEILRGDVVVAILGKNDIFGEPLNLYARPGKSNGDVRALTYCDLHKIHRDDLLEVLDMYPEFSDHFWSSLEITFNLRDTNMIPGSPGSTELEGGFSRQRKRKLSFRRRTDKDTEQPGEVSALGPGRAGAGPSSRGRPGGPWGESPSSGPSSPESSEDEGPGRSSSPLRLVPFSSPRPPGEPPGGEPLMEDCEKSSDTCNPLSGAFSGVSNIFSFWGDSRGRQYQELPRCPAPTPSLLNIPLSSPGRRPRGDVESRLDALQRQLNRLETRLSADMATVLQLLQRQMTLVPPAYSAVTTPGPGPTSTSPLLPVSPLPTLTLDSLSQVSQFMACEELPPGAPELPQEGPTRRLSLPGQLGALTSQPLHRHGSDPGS
As to `NS(=O)(=O)c1ccc(Oc2ccc(S(N)(=O)=O)cc2)cc1`, the “hERG current change (%, negative = inhibition) at 10uM” value is on record as 0.75%.

On to `Cc1c(CC(=O)N2CCN(C(=O)C3COc4ccccc4O3)CC2)c(=O)oc2c(O)c(O)ccc12` (centres unmarked), for which the “hERG current change (%, negative = inhibition) at 10uM” value is recorded as -0.208%.

In the case of `Cc1ccccc1OCCC(=O)OCC(=O)NCCNC(=O)COC(=O)CCOc1ccccc1C`, the “hERG current change (%, negative = inhibition) at 10uM” value is listed as 4.47%.

For `COC(=O)c1ccc(CN2CCC(CO)(Cc3ccccc3Cl)CC2)cc1`, the “hERG current change (%, negative = inhibition) at 10uM” value was -64.8%.

Turning to `COc1ccccc1/C=C/CN1CCCCC1`, the “hERG current change (%, negative = inhibition) at 10uM” value worked out at -2.31%.

As for `CCN1CCN(C(=O)c2nn(C)c3c2CS(=O)(=O)c2ccccc2-3)CC1`, the “hERG current change (%, negative = inhibition) at 10uM” value was 12%.

With `COCCn1nnnc1C(c1ccc(OC)cc1OC)N1CCN(c2ccccc2)CC1` (centres unmarked), the “hERG current change (%, negative = inhibition) at 10uM” value is -70.8%.

Regarding `COc1ccccc1CNC(=O)C1CC2Cn3c(nc4cc(C)c(C)cc43)C2N1C` (centres unmarked), the “hERG current change (%, negative = inhibition) at 10uM” value is given as -27%.

For `Cc1ccc(CCC(=O)Nc2ccc(Cl)cc2)o1`, the “hERG current change (%, negative = inhibition) at 10uM” value is 12.8%.

Take `CC(C)N(CCNC(=O)C1CCCN(c2ncnc3c2nc2n3CCCCC2)C1)Cc1ccccc1` (centres unmarked): the “hERG current change (%, negative = inhibition) at 10uM” value was -37.3%.

Regarding `CCOC(=O)/C(=N\Nc1ncnc2ccccc12)c1ccc(OC)cc1`, the “hERG current change (%, negative = inhibition) at 10uM” value is given as 15%.

`Cc1onc(-c2c(F)cccc2Cl)c1C(=O)OCc1cnc(Cl)s1`: the “hERG current change (%, negative = inhibition) at 10uM” value worked out at -3.61%.

As to `COc1cccc(NC(C(=O)Nc2cccc(C(C)=O)c2)c2ccccc2)c1` (centres unmarked), the “hERG current change (%, negative = inhibition) at 10uM” value is given as -7.56%.

Take `O=C(Nc1ccccc1F)C1CCN(S(=O)(=O)c2cccnc2)CC1`: the “hERG current change (%, negative = inhibition) at 10uM” value is 9.24%.

On to `COc1cccc(CN2CCN(C(=O)c3ccc(-c4ccccc4)cc3)CC2)c1OC.O=C(O)C(=O)O`, for which the “hERG current change (%, negative = inhibition) at 10uM” value is on record as -5.41%.

For `CN(C)CCNc1oc(/C=C/c2ccccc2)nc1C#N`, the “hERG current change (%, negative = inhibition) at 10uM” value was -29.2%.

In the case of `CC(C)CCN1CCN(Cc2cccn2-c2cccnc2)CC1CCO` (centres unmarked), the “hERG current change (%, negative = inhibition) at 10uM” value is -32.5%.

On to `c1ccc(Cn2nnnc2CN2CCN(Cc3ccc4c(c3)OCO4)CC2)cc1`, for which the “hERG current change (%, negative = inhibition) at 10uM” value is listed as -61.1%.

Regarding `COc1cccc(/C=N/NC(=O)c2nnn(-c3nonc3N)c2C(C)C)c1`, the “hERG current change (%, negative = inhibition) at 10uM” value is 11.4%.

In the case of `CC(CN1CCCCC1)OC(=O)c1ccc(Cl)cc1.Cl` (centres unmarked), the “hERG current change (%, negative = inhibition) at 10uM” value is -36.4%.

For the compound `O=C(O)c1ccccc1-c1cc2ccccc2[nH]1`, the “hERG current change (%, negative = inhibition) at 10uM” value is reported as 19.7%.

As to `CN1CCCN(c2ccc([N+](=O)[O-])cc2)CC1`, the “hERG current change (%, negative = inhibition) at 10uM” value was -66%.

`OCCOCCNc1ncnc2c1c(-c1ccccc1)cn2-c1ccccc1`: the “hERG current change (%, negative = inhibition) at 10uM” value was -50.6%.

Regarding `CN1CCN(C(=O)c2ccccc2-c2nc(-c3ccc(Cl)cc3)no2)CC1`, the “hERG current change (%, negative = inhibition) at 10uM” value is listed as -65.6%.

For the compound `CC[C@@H](C)C(NC(=O)OC(C)(C)C)c1cn([C@@H](CCC(=O)OC(C)(C)C)C(=O)N2CCN(C(=O)OC(C)(C)C)CC2)nn1` (some centres unmarked), the “hERG current change (%, negative = inhibition) at 10uM” value was -17.6%.

For the compound `Cc1ccccc1-c1nc(CN2CCC(C(=O)NCC3CCCO3)CC2)c(C)o1` (centres unmarked), the “hERG current change (%, negative = inhibition) at 10uM” value is -54.5%.

As for `O=C(O)c1cc(C2CC2)nn1-c1ccccc1`, the “hERG current change (%, negative = inhibition) at 10uM” value is 17.5%.

As to `CC(=O)[C@@H]1[C@@H](C)N(Cc2ccccc2)C(=O)N[C@H]1c1cccc(C(F)(F)F)c1`, the “hERG current change (%, negative = inhibition) at 10uM” value is recorded as 5.55%.

`COC(=O)c1cc2oc(C)cc2n1CC(=O)N1CCCc2ccccc21`: the “hERG current change (%, negative = inhibition) at 10uM” value is reported as -11.9%.

On to `O=C(NCC1OCCCN1S(=O)(=O)c1cc(F)ccc1F)C(=O)NC1CCCCC1` (centres unmarked), for which the “hERG current change (%, negative = inhibition) at 10uM” value is -3.8%.

For `CCCCCN(C(=O)CCC(=O)OCC(=O)NCc1cccc(OC)c1)c1c(N)n(CCCC)c(=O)[nH]c1=O`, the “hERG current change (%, negative = inhibition) at 10uM” value was -0.375%.

In the case of `CC(NCC(O)c1ccc([N+](=O)[O-])cc1)C12CC3CC(CC(C3)C1)C2` (centres unmarked), the “hERG current change (%, negative = inhibition) at 10uM” value is -69.4%.

As to `Cc1ccc(S(=O)(=O)N(C)c2ccc(C(=O)NCCc3ccccc3)cc2)cc1`, the “hERG current change (%, negative = inhibition) at 10uM” value was -6.94%.

Regarding `COC(=O)COc1ccc2c(-c3ccc(OC)cc3)cc(=O)oc2c1`, the “hERG current change (%, negative = inhibition) at 10uM” value is -39.2%.

With `CCn1ccnc1CN(C)C(=O)c1ccc(OC2CCN(CCc3ccccc3)CC2)cc1`, the “hERG current change (%, negative = inhibition) at 10uM” value is -24.8%.

Consider `Cc1ccnc(NC(=O)c2ccc(Cl)c(S(=O)(=O)N3CCCCC3)c2)c1`, for which the “hERG current change (%, negative = inhibition) at 10uM” value is -79.1%.

As for `O=C(NC(=O)c1cccc(Cl)c1)OC[C@@H]1CCCN2CCCCC12` (some centres unmarked), the “hERG current change (%, negative = inhibition) at 10uM” value is listed as -60.9%.

With `CC(=O)Nc1cc(NC(=O)C2C3C=CC(C3)C2C(=O)O)ccc1Cl` (centres unmarked), the “hERG current change (%, negative = inhibition) at 10uM” value is 14.5%.

Turning to `O=C(Nc1cccc2ccccc12)c1cnsn1`, the “hERG current change (%, negative = inhibition) at 10uM” value was 5.58%.

As to `Fc1cccc(-c2cc3nc4c(c(NCc5ccco5)n3n2)CCCC4)c1`, the “hERG current change (%, negative = inhibition) at 10uM” value is reported as -33.2%.

Take `CN(C(=O)COC(=O)c1ccccc1NC(=O)c1ccco1)C1CCS(=O)(=O)C1` (centres unmarked): the “hERG current change (%, negative = inhibition) at 10uM” value is -62.3%.

With `COC(=O)C1=C(C)Nc2nnnn2C1c1ccccc1Cl` (centres unmarked), the “hERG current change (%, negative = inhibition) at 10uM” value came to -2.51%.

On to `N#C/C(=C\c1c[nH]c2ccccc12)c1nnc2n1CCCCC2`, for which the “hERG current change (%, negative = inhibition) at 10uM” value was -29.5%.

Regarding `CCOC(=O)CC(=O)Nc1ccsc1C(N)=O`, the “hERG current change (%, negative = inhibition) at 10uM” value is recorded as 15.9%.

Regarding `CC(Sc1nc(N)cc(=O)[nH]1)C(=O)Nc1sc2c(c1C#N)CCCC2` (centres unmarked), the “hERG current change (%, negative = inhibition) at 10uM” value is recorded as 1.55%.

For `CCCc1nc2c(sc3nc4c(cc32)COC(C)(C)C4)c(=O)n1CCN(CC)CC`, the “hERG current change (%, negative = inhibition) at 10uM” value came to -17.8%.

As to `CC(C)OCCCNC(=O)COc1ccc2oc3c(c2c1)CCCC3`, the “hERG current change (%, negative = inhibition) at 10uM” value is reported as -4.97%.

On to `Cc1ccc2c(CN3CCN(CCO)CC3)cc(=O)oc2c1C`, for which the “hERG current change (%, negative = inhibition) at 10uM” value is on record as -15.5%.

As for `Cn1c(CN2CCN(c3cccc(Cl)c3)CC2)nc2ccccc21`, the “hERG current change (%, negative = inhibition) at 10uM” value was found to be -44.7%.

On to `Cc1nn(C)c(C)c1CNC(=O)Nc1ccc2c(c1)OCO2`, for which the “hERG current change (%, negative = inhibition) at 10uM” value is listed as 12%.

As to `NS(=O)(=O)c1ccc(NC(=O)CN2CCCc3ccccc32)cc1`, the “hERG current change (%, negative = inhibition) at 10uM” value was determined as -5.73%.

Take `CCc1ccc(-c2cc(C(=O)N/N=C/c3ccccn3)[nH]n2)cc1`: the “hERG current change (%, negative = inhibition) at 10uM” value was found to be -41.7%.

With `COC(=O)C1CCN(C(=O)N2CCOCC2)CC1`, the “hERG current change (%, negative = inhibition) at 10uM” value is 5.68%.
